From PubChem BioAssay (NCI) come the findings set out here.

Test systems include SR leukemia; RPMI-8226 leukemia; OVCAR-8 ovarian; OVCAR-5 ovarian; OVCAR-4 ovarian; SK-OV-3 ovarian; IGROV1 ovarian; OVCAR-3 ovarian; HS 578T breast; NCI/ADR-RES ovarian.
Holding throughout (assay): NCI-60 one-dose screen, 48 h (100 = growth as untreated, 0 = no growth, -100 = all killed)
Common to all, as to conditions: 10 µM unless noted

Values joined by “and” are separate entries in the source; they are usually repeats but may differ in a detail not shown here. Equal values may be shown once. The panel holds about 83,000 compounds, 20% with a hit somewhere; the sample as a whole holds those more often.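 Cells were grown in 96-well plates and exposed to the test compound at a single concentration for 48 hours; results are reported as percent growth, with values below 10 considered active.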 Active and inactive are the calls of the source.

Regarding `Cc1ccc(NC(=O)c2sc3nc(C)c(C(=O)c4ccccc4)cc3c2N)cc1`, the growth with SR leukemia is 45.2% (inactive); in the test with RPMI-8226 leukemia, 90.1% (inactive); with OVCAR-8 ovarian, 94.6% (inactive); with OVCAR-5 ovarian, 97.6% (inactive); with OVCAR-4 ovarian it was 89.3% (inactive); in the test on SK-OV-3 ovarian it was 45.8% (inactive). The growth in the test on IGROV1 ovarian was 95% (inactive); in the test with OVCAR-3 ovarian it was 94.8% (inactive); in the test on HS 578T breast it was 75.9% (inactive); with NCI/ADR-RES ovarian it was 95.2% (inactive).
As to `Nc1n[nH]c2cccc(C#Cc3cccc(NC(=O)c4ccc(N5CCOCC5)c(C(F)(F)F)c4)c3)c12`, the growth with SR leukemia is 12.6% (inactive); in the test with RPMI-8226 leukemia it was -0.476% (active); in the test with OVCAR-8 ovarian, 10.7% (inactive); in the test with OVCAR-5 ovarian it was 8.26% (active); in the test with OVCAR-4 ovarian, 25.6% (inactive); in the test on SK-OV-3 ovarian it was 2.24% (active). The growth is -39.1% (active) in the test on IGROV1 ovarian, 34.9% (inactive) with OVCAR-3 ovarian, -11.4% (active) in the test on HS 578T breast and 14.4% (inactive) with NCI/ADR-RES ovarian.
For the compound `COC(=O)c1c2c(c(C)[n+]([O-])c1C)C(=O)C(NCCN1CCOCC1)=CC2=O`, the growth in the test with SR leukemia is 66.9% (inactive); in the test with RPMI-8226 leukemia it was 91.9% (inactive); in the test with OVCAR-8 ovarian, 61.7% (inactive); in the test on OVCAR-5 ovarian, 89.1% (inactive); in the test with OVCAR-4 ovarian, 35.4% (inactive); with SK-OV-3 ovarian, 103% (inactive). The growth in the test with IGROV1 ovarian is 63.4% (inactive); with OVCAR-3 ovarian, 5.12% (active); in the test on HS 578T breast, 101% (inactive); in the test with NCI/ADR-RES ovarian, 91.7% (inactive).
Take `COc1ccc2c(c1)CCNC21C(=O)Nc2c(Br)cc(Br)cc21` (stereo not given): the growth in the test on SR leukemia is 96.4% (inactive); in the test with RPMI-8226 leukemia, 106% (inactive); with OVCAR-8 ovarian it was 101% (inactive); in the test with OVCAR-5 ovarian, 91.3% (inactive); with OVCAR-4 ovarian it was 95.2% (inactive); with SK-OV-3 ovarian it was 84.2% (inactive). Moreover, the growth with IGROV1 ovarian is 82.4% (inactive); with OVCAR-3 ovarian it was 101% (inactive); in the test with HS 578T breast it was 94.8% (inactive); in the test on NCI/ADR-RES ovarian it was 104% (inactive).
As to `CCOC(=O)c1cnn(-c2ccc(S(N)(=O)=O)cc2)c1N`, the growth in the test on SR leukemia was 95.5% (inactive); in the test with RPMI-8226 leukemia, 94.1% (inactive); in the test on OVCAR-8 ovarian, 102% (inactive); in the test with OVCAR-5 ovarian it was 89.2% (inactive); in the test on OVCAR-4 ovarian, 103% (inactive); in the test on SK-OV-3 ovarian, 104% (inactive). Moreover, the growth in the test with IGROV1 ovarian is 97.9% (inactive); in the test with OVCAR-3 ovarian, 134% (inactive); in the test with HS 578T breast it was 110% (inactive); in the test on NCI/ADR-RES ovarian, 96.1% (inactive).
As to `CN(C)CCCn1c2nc(=O)[nH]c(=O)c-2nc2cc(Cl)c(Cl)cc21`, the growth with SR leukemia is 83.7% (inactive); with RPMI-8226 leukemia, 73.6% (inactive); in the test with OVCAR-8 ovarian it was 50% (inactive); in the test on OVCAR-5 ovarian, 125% (inactive); in the test with OVCAR-4 ovarian, 81.8% (inactive); in the test on SK-OV-3 ovarian, 109% (inactive). The growth in the test on IGROV1 ovarian was 54% (inactive); in the test on OVCAR-3 ovarian, -20.9% (active); in the test with HS 578T breast, 106% (inactive); with NCI/ADR-RES ovarian it was 85.9% (inactive).
Take `Cc1nc(Nc2ncc(C(=O)Nc3c(C)cccc3Cl)s2)cc(N2CCN(CCO)CC2)n1`: the growth is 40.4% (inactive) and 14.7% (inactive) in the test on SR leukemia; 92.8% (inactive) and 61.1% (inactive) in the test with RPMI-8226 leukemia; 24.2% (inactive) and -24.8% (active) in the test with OVCAR-8 ovarian; 23.7% (inactive) and 10.2% (inactive) in the test with OVCAR-5 ovarian; 52.8% (inactive) and 44.8% (inactive) in the test with OVCAR-4 ovarian; -7.55% (active) and -25.8% (active) in the test on SK-OV-3 ovarian. Further, the growth in the test on IGROV1 ovarian is -16.4% (active) and -37% (active); in the test on OVCAR-3 ovarian it was 37.3% (inactive) and 20.4% (inactive); with HS 578T breast, -8.57% (active); in the test on NCI/ADR-RES ovarian it was 45.8% (inactive) and 23.7% (inactive).
As for `Nc1nc(N)c2c(n1)NC(c1ccc(Cl)cc1)CC(c1cccc(Nc3ccncc3)c1)=N2` (stereo not given), the growth in the test with SR leukemia was 8.66% (active); with RPMI-8226 leukemia it was 55.9% (inactive); in the test on OVCAR-8 ovarian, 39% (inactive); in the test on OVCAR-5 ovarian, 90.4% (inactive); with OVCAR-4 ovarian, 73.8% (inactive); with SK-OV-3 ovarian it was 84.2% (inactive). In addition, the growth is 41.6% (inactive) with IGROV1 ovarian, 82.3% (inactive) in the test with OVCAR-3 ovarian, 77.9% (inactive) with HS 578T breast and 100% (inactive) with NCI/ADR-RES ovarian.
As for `COc1ccc(-c2cc3cnc4ccccc4c3oc2=O)cc1`, the growth with SR leukemia was 74.6% (inactive); in the test on RPMI-8226 leukemia, 102% (inactive); in the test with OVCAR-8 ovarian, 105% (inactive); in the test on OVCAR-5 ovarian it was 101% (inactive); with OVCAR-4 ovarian, 103% (inactive); in the test on SK-OV-3 ovarian it was 93.9% (inactive). Further, the growth is 106% (inactive) in the test on IGROV1 ovarian, 106% (inactive) in the test with OVCAR-3 ovarian, 100% (inactive) with HS 578T breast and 102% (inactive) in the test with NCI/ADR-RES ovarian.
In the case of `O=C(c1ccc(Nc2nccc(NCCCNc3ccnc4cc(Cl)ccc34)n2)cc1)N1CCCCC1`, the growth in the test on SR leukemia was -2.26% (active); with RPMI-8226 leukemia it was 81% (inactive); in the test on OVCAR-8 ovarian it was 34% (inactive); in the test on OVCAR-5 ovarian, 71.2% (inactive); with OVCAR-4 ovarian, 48.4% (inactive); with SK-OV-3 ovarian it was 66.7% (inactive). Besides, the growth with IGROV1 ovarian is 39.7% (inactive); with OVCAR-3 ovarian it was 37.7% (inactive); in the test on HS 578T breast, 84.8% (inactive); in the test on NCI/ADR-RES ovarian it was 92.6% (inactive).
Turning to `C=C(CN1CC=CCC1)[C@@H]1CC[C@]2(COC(C)=O)CC[C@]3(C)[C@H](CC[C@@H]4[C@@]5(C)CC[C@H](O)C(C)(C)[C@@H]5CC[C@]43C)[C@@H]12`, the growth in the test with SR leukemia was 90.4% (inactive); with RPMI-8226 leukemia, 84.2% (inactive); in the test on OVCAR-8 ovarian, 96.1% (inactive); with OVCAR-5 ovarian it was 132% (inactive); with OVCAR-4 ovarian it was 92.2% (inactive); with SK-OV-3 ovarian, 115% (inactive). The growth in the test on IGROV1 ovarian is 112% (inactive); in the test on OVCAR-3 ovarian it was 100% (inactive); in the test on HS 578T breast, 103% (inactive); in the test on NCI/ADR-RES ovarian it was 98.3% (inactive).
For the compound `O=C(CN1C(=O)S/C(=C\C(Cl)=C\c2ccccc2)C1=O)NCCCn1ccnc1`, the growth is 2.18% (active) in the test on SR leukemia; 0.978% (active) with RPMI-8226 leukemia; 12.4% (inactive) with OVCAR-8 ovarian; 80.1% (inactive) in the test with OVCAR-5 ovarian; 43.1% (inactive) in the test on OVCAR-4 ovarian; 86% (inactive) in the test on SK-OV-3 ovarian. Also, the growth in the test on IGROV1 ovarian is 2.87% (active); in the test with OVCAR-3 ovarian it was 1.07% (active); with HS 578T breast, 51.7% (inactive); with NCI/ADR-RES ovarian, 81.2% (inactive).
